The source made the active and inactive calls.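 The calls were made as follows: active = Her2 level under about 52% in both replicate screens, with viability over 70% of control (limit read from the data); inconclusive = Her2 under the limit in one screen only, or viability under 70%; inactive = Her2 level above the set limit.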

Chain of Receptor tyrosine-protein kinase erbB-2 (Homo sapiens) (P04626 whole entry, looked up): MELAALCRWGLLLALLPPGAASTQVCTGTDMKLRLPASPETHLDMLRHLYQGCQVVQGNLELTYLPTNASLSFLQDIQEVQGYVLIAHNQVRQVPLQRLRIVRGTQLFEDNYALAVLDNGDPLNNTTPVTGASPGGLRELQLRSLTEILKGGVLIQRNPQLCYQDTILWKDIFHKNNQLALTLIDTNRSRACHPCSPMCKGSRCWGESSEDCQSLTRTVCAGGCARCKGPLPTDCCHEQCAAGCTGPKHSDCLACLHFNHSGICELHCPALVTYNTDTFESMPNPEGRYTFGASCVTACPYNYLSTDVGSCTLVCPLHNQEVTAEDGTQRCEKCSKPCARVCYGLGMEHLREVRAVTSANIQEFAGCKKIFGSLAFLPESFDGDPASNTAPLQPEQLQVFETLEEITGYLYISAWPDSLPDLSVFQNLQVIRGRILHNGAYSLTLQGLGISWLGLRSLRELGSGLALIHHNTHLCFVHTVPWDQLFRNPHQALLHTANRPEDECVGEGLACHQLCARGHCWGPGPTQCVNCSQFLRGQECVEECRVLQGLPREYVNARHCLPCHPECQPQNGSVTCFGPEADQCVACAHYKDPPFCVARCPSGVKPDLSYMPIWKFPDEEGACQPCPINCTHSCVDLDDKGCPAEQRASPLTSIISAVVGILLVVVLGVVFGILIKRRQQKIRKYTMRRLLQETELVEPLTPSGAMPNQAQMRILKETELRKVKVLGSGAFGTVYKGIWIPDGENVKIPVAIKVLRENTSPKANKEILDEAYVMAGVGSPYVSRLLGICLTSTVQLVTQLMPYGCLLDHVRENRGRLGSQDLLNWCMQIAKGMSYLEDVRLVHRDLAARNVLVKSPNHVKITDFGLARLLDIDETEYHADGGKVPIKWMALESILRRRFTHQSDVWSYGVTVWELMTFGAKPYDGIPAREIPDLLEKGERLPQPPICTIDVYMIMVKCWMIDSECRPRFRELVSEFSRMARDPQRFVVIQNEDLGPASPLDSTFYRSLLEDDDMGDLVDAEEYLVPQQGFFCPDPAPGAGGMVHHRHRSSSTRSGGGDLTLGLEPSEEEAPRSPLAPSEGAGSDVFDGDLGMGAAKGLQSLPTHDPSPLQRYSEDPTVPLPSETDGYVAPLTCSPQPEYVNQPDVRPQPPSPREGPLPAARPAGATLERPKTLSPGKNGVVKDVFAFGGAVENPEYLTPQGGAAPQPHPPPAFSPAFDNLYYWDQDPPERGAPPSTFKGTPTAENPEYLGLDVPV

Tested on in one assay: not listed separately
Nature of the assay: Her2 expression decrease, cell viability multiplex – SKBR3 breast tumor cells, AlphaScreen, ATP viability, primary screen (AID 461).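 As to viability: percent of carrier control wells set as 100% viability.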 The note with it: SKBR3 Her2 protein level, 18-24 h, measured here: SKBR3 viability, ATP luminescence, at 10 µM.
For orientation: viability means a read-out of living cells in per cent, often relative to untreated cells. `CC(NC(=O)C1CC1)C(c1cccs1)N1CCN(c2ccccc2)CC1` (stereo not given): the viability came to 95.5%.

As to `O=C(Nc1c(C(=O)NCc2ccco2)cnn1-c1ccccc1)c1ccc(F)cc1`, the viability worked out at 95.5%.

Take `COc1ccc(-n2c(Cc3cccn3C)nnc2SCC(=O)Nc2cccc(Cl)c2)cc1`: the viability was determined as 103%.

As for `CCOC(=O)N1CCN(C(=O)c2ccc3nc4ccsc4c(=O)n3c2)CC1`, the viability stood at 97.5%.

As to `CCC(C)C(=O)Nc1nc2c(s1)C(=O)CC(C)(C)C2` (stereo not given), the viability was 120%.

With `COc1cc2c(cc1OC)CN(C(=O)CSc1nc3[nH]ncc3c(=O)n1-c1ccccc1)CC2`, the viability turned out to be 105%.

With `CC(NC(=O)c1cc2c(=O)n(C)c3ccccc3c2n1C)c1ccc2c(c1)OCCO2` (stereo not given), the viability amounted to 94.5%.

Consider `O=C(C1CCCN1S(=O)(=O)c1cccc2cccnc12)N1CCn2c1nc1ccccc12` (stereo not given), for which the viability is 100%.

In the case of `CCn1c(SCC(=O)Nc2cc(C)ccc2C)nc2c(c1=O)SC(C)C2` (stereo not given), the viability came out at 90.5%.

`CCOC(=O)c1sc2nc(NC(=O)COc3ccccc3)sc2c1C`: the viability was 78.5%.

On to `Cc1ccc(-n2ncc3c(N4CCCC(C)C4)ncnc32)c(C)c1` (stereo not given), for which the viability is 104%.

Take `O=C(O)C1C2C=CC3(CN(C4CCCC4)C(=O)C13)O2` (stereo not given): the viability came out at 101%.

Regarding `CCCCSc1nc2c(cnn2-c2ccc(F)cc2)c(=O)[nH]1`, the viability worked out at 93.5%.

As to `CCCCCn1c(=O)[nH]c2cc(C(=O)NCCN3CCOCC3)ccc2c1=O`, the viability was determined as 99.5%.

Take `Cc1ccc(-c2cc3nc4c(c(=O)n3[nH]2)CCCC4)cc1`: the viability was found to be 105%.

As to `CCCOC(=O)c1[nH]c2c(c1C)C(=O)CC(c1cc(OC)c(OC)c(OC)c1)C2` (stereo not given), the viability was found to be 89%.

Consider `COc1cccc(-c2nc3n(n2)C(c2ccccc2Cl)C(C(N)=O)=C(C)N3)c1` (stereo not given), for which the viability turned out to be 91%.

Regarding `Cc1c(NC(=O)c2ccc(Br)o2)c(=O)n(-c2ccccc2)n1C`, the viability came out at 91%.

Regarding `COc1ccc(-c2nc(CS(=O)CC(=O)NCc3ccccn3)c(C)o2)cc1` (stereo not given), the viability amounted to 103%.

Consider `CCOc1cc(C2NC(=O)NC(O)(C(F)(F)F)C2C(=O)c2ccccc2)ccc1OC` (stereo not given), for which the viability worked out at 108%.

In the case of `CN(CCCNC(=O)c1cn(C)c2ccc(S(=O)(=O)N(C)C)cc2c1=O)c1ccccc1`, the viability turned out to be 85.5%.

Another assay has as its target Receptor tyrosine-protein kinase erbB-2 (Homo sapiens) (UniProt P04626). Described as above. The note with it: 18-24 h, at 10 µM, stronger effect = lower value.
Turning to `Cc1ccc(CNC(=O)C2CCCN(S(=O)(=O)c3cnc[nH]3)C2)cc1` (stereo not given), the Her2 level is 110% (inactive).

As to `COc1cc2c(cc1OC)C(c1ccc(C)o1)CC(=O)N2` (stereo not given), the Her2 level was 87.5% (inactive).

Consider `COc1ccc(S(=O)(=O)Nc2ccc(F)c(Cl)c2)cc1OC`, for which the Her2 level was 93.5% (inactive).

Take `O=C(OCCN(CCOC(=O)c1ccncc1)S(=O)(=O)c1cccs1)c1ccncc1`: the Her2 level is 75.5% (inactive).

As for `N#CCCN(Cc1cccnc1)C(=O)Nc1ccc(Cl)c(Cl)c1`, the Her2 level was 94% (inactive).

For `NC(=O)CN1C(=O)C(O)(CC(=O)c2ccccc2O)c2ccccc21` (stereo not given), the Her2 level is 95.5% (inactive).

In the case of `CCCOc1ccc(C2C(C(=O)OC)=CN(CCOC)C=C2C(=O)OC)cc1`, the Her2 level was 92% (inactive).

As to `C(=N\c1c(-c2ccccc2)nc2n1CCS2)/c1ccccc1`, the Her2 level is 104% (inactive).

For the molecule `COC(=O)c1cn(NC(=O)C2CCCO2)c(=O)c2ccccc12` (stereo not given), the Her2 level was 76% (inactive).

Turning to `CCN1CCN(C(=O)C2CC(c3ccc(F)cc3)=NO2)CC1` (stereo not given), the Her2 level was 105% (inactive).

`CCOC(=O)C1CCN(Cc2ccc(OC)c(C)c2OC)CC1`: the Her2 level is 97.5% (inactive).

`Cn1c(NC(=O)c2ccccc2NC(=O)C(C)(C)C)nc2ccccc21`: the Her2 level is 116% (inactive).

With `Cc1cccc(CN2CCC(CNC(=O)C3CCCN(S(=O)(=O)c4cnc[nH]4)C3)CC2)c1` (stereo not given), the Her2 level was 95.5% (inactive).

For the molecule `CC1CC(NC(=O)c2cnc3n(c2=O)CCS3)CC(C)(C)C1` (stereo not given), the Her2 level was 108% (inactive).

As for `CC1CCCN(S(=O)(=O)c2coc(C(N)=O)c2)C1` (stereo not given), the Her2 level is 119% (inactive).

For the molecule `O=C(NCc1ccc2c(c1)OCO2)C1CCCN(S(=O)(=O)c2cccc3cccnc23)C1` (stereo not given), the Her2 level was 85% (inactive).

As to `CC(C)(O)C#Cc1ccc(C(=O)N2CCN(C(=O)c3ccco3)CC2)cc1`, the Her2 level is 88% (inactive).

On to `COC(=O)C1=C(C)Nc2nnnn2C1c1ccc(Cl)cc1Cl` (stereo not given), for which the Her2 level was 80% (inactive).

Consider `CC(NC(=O)C1CC1)C(c1cccs1)N1CCN(c2ccccc2)CC1` (stereo not given), for which the Her2 level is 96% (inactive).

For `O=C(Nc1c(C(=O)NCc2ccco2)cnn1-c1ccccc1)c1ccc(F)cc1`, the Her2 level was 116% (inactive).

With `COc1ccc(-n2c(Cc3cccn3C)nnc2SCC(=O)Nc2cccc(Cl)c2)cc1`, the Her2 level is 89% (inactive).

With `CCOC(=O)N1CCN(C(=O)c2ccc3nc4ccsc4c(=O)n3c2)CC1`, the Her2 level is 102% (inactive).

For `CCC(C)C(=O)Nc1nc2c(s1)C(=O)CC(C)(C)C2` (stereo not given), the Her2 level is 106% (inactive).

As to `COc1cc2c(cc1OC)CN(C(=O)CSc1nc3[nH]ncc3c(=O)n1-c1ccccc1)CC2`, the Her2 level is 97% (inactive).

Turning to `CC(NC(=O)c1cc2c(=O)n(C)c3ccccc3c2n1C)c1ccc2c(c1)OCCO2` (stereo not given), the Her2 level is 84% (inactive).

Consider `O=C(C1CCCN1S(=O)(=O)c1cccc2cccnc12)N1CCn2c1nc1ccccc12` (stereo not given), for which the Her2 level was 84.5% (inactive).

As to `CCn1c(SCC(=O)Nc2cc(C)ccc2C)nc2c(c1=O)SC(C)C2` (stereo not given), the Her2 level was 116% (inactive).

Turning to `CCOC(=O)c1sc2nc(NC(=O)COc3ccccc3)sc2c1C`, the Her2 level is 123% (inactive).

With `Cc1ccc(-n2ncc3c(N4CCCC(C)C4)ncnc32)c(C)c1` (stereo not given), the Her2 level was 78.5% (inactive).

As for `O=C(O)C1C2C=CC3(CN(C4CCCC4)C(=O)C13)O2` (stereo not given), the Her2 level is 100% (inactive).

`CCCCSc1nc2c(cnn2-c2ccc(F)cc2)c(=O)[nH]1`: the Her2 level is 92% (inactive).

Consider `CCCCCn1c(=O)[nH]c2cc(C(=O)NCCN3CCOCC3)ccc2c1=O`, for which the Her2 level was 88% (inactive).

For the molecule `Cc1ccc(-c2cc3nc4c(c(=O)n3[nH]2)CCCC4)cc1`, the Her2 level is 119% (inactive).

In the case of `CCCOC(=O)c1[nH]c2c(c1C)C(=O)CC(c1cc(OC)c(OC)c(OC)c1)C2` (stereo not given), the Her2 level was 79% (inactive).

In the case of `COc1cccc(-c2nc3n(n2)C(c2ccccc2Cl)C(C(N)=O)=C(C)N3)c1` (stereo not given), the Her2 level is 94% (inactive).

Turning to `Cc1c(NC(=O)c2ccc(Br)o2)c(=O)n(-c2ccccc2)n1C`, the Her2 level is 96% (inactive).

Regarding `COc1ccc(-c2nc(CS(=O)CC(=O)NCc3ccccn3)c(C)o2)cc1` (stereo not given), the Her2 level was 92.5% (inactive).

For `CCOc1cc(C2NC(=O)NC(O)(C(F)(F)F)C2C(=O)c2ccccc2)ccc1OC` (stereo not given), the Her2 level is 110% (inactive).

As for `CN(CCCNC(=O)c1cn(C)c2ccc(S(=O)(=O)N(C)C)cc2c1=O)c1ccccc1`, the Her2 level was 90% (inactive).

(Values after PubChem BioAssay.)
